Measurements: PubChem BioAssay AID1159580 (chemical genetic matrix, 2015)
Where “and” joins values, the source holds several entries; their conditions need not be identical. Equal entries are not always repeated. The whole screen tested about 5,500 compounds, of which about 2,000 (36%) were called active. About 18% were inconclusive and are not listed. No stated cut-off is given here; in the data, active means normalized growth mostly below about 0.91 (no sharp cut-off); inconclusive means no clear call, values can overlap the other calls; inactive means mostly above about 0.92. The list shows a part of the results.

Assay: chemical genetic growth profiling, strain panel (AID 1159580);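 further: tested at 20 µM; growth read once vehicle control cultures reached saturation at 30 °C; 1 = growth at the plate median or of vehicle wells; lower values mean less growth of the strain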
Details: growth OD

Measured: normalized growth

CCCCCCCCC(=O)NCc1ccc(O)c(OC)c1
inactive: S. cerevisiae deletion strains, locus YJR075W, strain HOC1, active compounds read low 0.989 and 0.961 | S. cerevisiae deletion strains, locus YKL009W, strain mrt4, active compounds read low 0.955 | S. cerevisiae deletion strains, locus YKL068W, active compounds read low 0.986 | S. cerevisiae deletion strains, locus YKL085W, strain MDH1 (second series), active compounds read low 0.987 | S. cerevisiae deletion strains, locus YKL085W, strain MDH1, active compounds read low 0.987 | S. cerevisiae deletion strains, locus YKL160W, strain elf1, active compounds read low 0.985 | S. cerevisiae deletion strains, locus YKL190W, strain CNB1, active compounds read low 0.999 | S. cerevisiae deletion strains, locus YKR001C, strain vps1, active compounds read low 0.983 | S. cerevisiae deletion strains, locus YKR026C, strain gcn3, active compounds read low 0.979 | S. cerevisiae deletion strains, locus YKR091W, strain srl3, active compounds read low 0.999 | S. cerevisiae deletion strains, locus YLL001W, strain dnm1, active compounds read low 1 | S. cerevisiae deletion strains, locus YLL026W, active compounds read low 1 | S. cerevisiae deletion strains, locus YLL041C, strain sdh2, active compounds read low 1 | S. cerevisiae deletion strains, locus YLR027C, strain aat2, active compounds read low 1.01 | S. cerevisiae deletion strains, locus YLR039C, strain RIC1, active compounds read low 1 | S. cerevisiae deletion strains, locus YLR058C, strain SHM2, active compounds read low 0.984 | S. cerevisiae deletion strains, locus YLR102C, strain apc9, active compounds read low 0.987 | S. cerevisiae deletion strains, locus YLR113W, strain HOG1, active compounds read low 1.01 | S. cerevisiae deletion strains, locus YLR221C, strain rsa3, active compounds read low 1.01 | S. cerevisiae deletion strains, locus YLR258W, strain gsy2, active compounds read low 0.989 | S. cerevisiae deletion strains, locus YLR262C, strain YPT6 (second series), active compounds read low 1.02 | S. cerevisiae deletion strains, locus YLR262C, strain YPT6, active compounds read low 1.01 | S. cerevisiae deletion strains, locus YLR268W, strain sec22, active compounds read low 0.97 | S. cerevisiae deletion strains, locus YLR320W, strain mms22, active compounds read low 0.997 | S. cerevisiae deletion strains, locus YLR330W, strain CHS5, active compounds read low 0.985 | S. cerevisiae deletion strains, locus YLR342W, strain FKS1 (second series), active compounds read low 0.966 | S. cerevisiae deletion strains, locus YLR342W, strain FKS1, active compounds read low 1.03 | S. cerevisiae deletion strains, locus YLR357W, strain rsc2, active compounds read low 1.12 | S. cerevisiae deletion strains, locus YLR370C, strain arc18, active compounds read low 0.993 | S. cerevisiae deletion strains, locus YLR371W, strain rom2, active compounds read low 0.985 | S. cerevisiae deletion strains, locus YLR384C, strain iki3, active compounds read low 1 | S. cerevisiae deletion strains, locus YLR418C, strain cdc73, active compounds read low 0.989 | S. cerevisiae deletion strains, locus YML016C, strain PPZ1, active compounds read low 0.978 | S. cerevisiae deletion strains, locus YML032C, strain rad52, active compounds read low 0.97 | S. cerevisiae deletion strains, locus YML120C, strain ndi1, active compounds read low 0.992 | S. cerevisiae deletion strains, locus YML124C, strain tub3, active compounds read low 0.975 | S. cerevisiae deletion strains, locus YMR058W, strain fet3, active compounds read low 1 | S. cerevisiae deletion strains, locus YMR078C, strain ctf18, active compounds read low 0.977 | S. cerevisiae deletion strains, locus YMR125W, strain sto1, active compounds read low 1.05 | S. cerevisiae deletion strains, locus YMR129W, active compounds read low 1.02 | S. cerevisiae deletion strains, locus YMR205C, strain PFK2, active compounds read low 0.961 | S. cerevisiae deletion strains, locus YMR223W, strain ubp8, active compounds read low 0.965 | S. cerevisiae deletion strains, locus YMR231W, strain pep5, active compounds read low 1.01 | S. cerevisiae deletion strains, locus YMR263W, strain SAP30, active compounds read low 0.998 | S. cerevisiae deletion strains, locus YMR307W, strain GAS1, active compounds read low 1.07 and 0.979 | S. cerevisiae deletion strains, locus YNL067W, strain RPL9B, active compounds read low 0.995 | S. cerevisiae deletion strains, locus YNL071W, strain lat1, active compounds read low 0.976 | S. cerevisiae deletion strains, locus YNL128W, strain TEP1, active compounds read low 0.999 and 0.969 | S. cerevisiae deletion strains, locus YNL153C, strain GIM3, active compounds read low 0.997 | S. cerevisiae deletion strains, locus YNL175C, strain NOP13, active compounds read low 0.972 | S. cerevisiae deletion strains, locus YNL183C, strain NPR1, active compounds read low 0.93 | S. cerevisiae deletion strains, locus YNL197C, strain WHI3, active compounds read low 0.963 | S. cerevisiae deletion strains, locus YNL209W, strain ssb2, active compounds read low 0.995 | S. cerevisiae deletion strains, locus YNL224C, strain SQS1, active compounds read low 0.984 | S. cerevisiae deletion strains, locus YNL233W, strain BNI4, active compounds read low 0.988 | S. cerevisiae deletion strains, locus YNL248C, strain rpa49, active compounds read low 1.06 | S. cerevisiae deletion strains, locus YNL250W, strain rad50, active compounds read low 0.975 | S. cerevisiae deletion strains, locus YNL271C, strain bni1, active compounds read low 0.983 | S. cerevisiae deletion strains, locus YNL298W, strain CLA4, active compounds read low 0.966 | S. cerevisiae deletion strains, locus YNL307C, strain MCK1, active compounds read low 0.955 | S. cerevisiae deletion strains, locus YNL322C, strain KRE1 (second series), active compounds read low 0.998 | S. cerevisiae deletion strains, locus YNL322C, strain KRE1, active compounds read low 0.994 and 0.983 | S. cerevisiae deletion strains, locus YNR049C, strain mso1, active compounds read low 1.02 | S. cerevisiae deletion strains, locus YNR052C, strain pop2, active compounds read low 0.992 | S. cerevisiae deletion strains, locus YOL006C, strain TOP1, active compounds read low 0.927 | S. cerevisiae deletion strains, locus YOL012C, strain htz1 0.863 | S. cerevisiae deletion strains, locus YOL147C, strain pex11, active compounds read low 0.991 | S. cerevisiae deletion strains, locus YOR001W, strain rrp6, active compounds read low 1.01 | S. cerevisiae deletion strains, locus YOR061W, strain CKA2, active compounds read low 0.988 | S. cerevisiae deletion strains, locus YOR069W, strain VPS5, active compounds read low 0.983 | S. cerevisiae deletion strains, locus YOR070C, strain gyp1, active compounds read low 0.982 | S. cerevisiae deletion strains, locus YOR080W, strain dia2, active compounds read low 1.01 | S. cerevisiae deletion strains, locus YOR083W, strain WHI5 (second series), active compounds read low 0.998 | S. cerevisiae deletion strains, locus YOR083W, strain WHI5, active compounds read low 0.988 | S. cerevisiae deletion strains, locus YOR106W, strain vam3, active compounds read low 1 | S. cerevisiae deletion strains, locus YOR136W, strain idh2, active compounds read low 0.981 | S. cerevisiae deletion strains, locus YOR144C, strain elg1, active compounds read low 0.989 | S. cerevisiae deletion strains, locus YOR184W, strain ser1, active compounds read low 0.939 | S. cerevisiae deletion strains, locus YOR231W, strain MKK1, active compounds read low 0.988 | S. cerevisiae deletion strains, locus YOR265W, strain rbl2, active compounds read low 1.01 | S. cerevisiae deletion strains, locus YOR270C, strain vph1, active compounds read low 0.969 | S. cerevisiae deletion strains, locus YOR290C, strain snf2, active compounds read low 0.978 | S. cerevisiae deletion strains, locus YOR316C, strain cot1, active compounds read low 0.98 | S. cerevisiae deletion strains, locus YPL051W, strain arl3, active compounds read low 0.987 | S. cerevisiae deletion strains, locus YPL055C, strain LGE1, active compounds read low 1.01 | S. cerevisiae deletion strains, locus YPL078C, strain atp4, active compounds read low 0.969 | S. cerevisiae deletion strains, locus YPL106C, strain sse1, active compounds read low 1.04 | S. cerevisiae deletion strains, locus YPL240C, strain hsp82, active compounds read low 1 | S. cerevisiae deletion strains, locus YPL241C, strain CIN2, active compounds read low 0.978 and 0.994 | S. cerevisiae deletion strains, locus YPL256C, strain CLN2, active compounds read low 1 | S. cerevisiae deletion strains, locus YPR119W, strain clb2, active compounds read low 0.989 | S. cerevisiae deletion strains, locus YPR141C, strain kar3, active compounds read low 0.98 | S. cerevisiae deletion strains, locus YPR163C, strain tif3, active compounds read low 0.989 | S. cerevisiae deletion strains, locus YPR167C, strain met16, active compounds read low 0.986 | S. cerevisiae deletion strains, strain wtn01, active compounds read low 0.984 | S. cerevisiae strains, strain wild type, active compounds read low 1
